PubChem BioAssay (NCI)
“And” between values parts separate entries of the source, which are not always exact repeats. Equal values may be shown once. Compounds without any hit were thinned out: in the full panel of roughly 83,000, 20% have a hit.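 Cells were grown in 96-well plates and exposed to the test compound at a single concentration for 48 hours; results are reported as percent growth, with values below 10 considered active.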 The source made the active and inactive calls.

The molecules below were run on HL-60(TB) leukemia (assay: NCI-60 one-dose screen, 48 h (100 = growth as untreated, 0 = no growth, -100 = all killed)). Details: 10 µM unless noted.

Row | Structure (SMILES) | growth
1 | COc1ccc2[nH]cc(-c3nc(-c4c[nH]c5ccncc45)cs3)c2c1 | 3.64% (active)
2 | Nc1c(C(=O)Nc2cccc3ccccc23)sc2nc3c(cc12)C(=O)CCC3 | 3.95% (active)
3 | O=C(/C=C/CN1CCOCC1)Nc1cc2c(Nc3ccc(F)c(Cl)c3F)ncnc2cc1OCCOC(F)F | 76.9% (inactive)
4 | COc1cc(/C=C/C(=O)c2c(C)nc3ccccc3c2/C=C/c2ccccc2)cc(OC)c1OC | -6.84% (active)
5 | O=CC1(C2(C=O)c3ccccc3-c3ccccc32)c2ccccc2-c2ccccc21 | -52.3% (active)
6 | O=C1OC(c2nc3ccccc3s2)=C/C1=C\c1ccc(O)cc1 | 98.2% (inactive)
7 | Cc1c(C2=NNC(c3ccc4c(c3)OCO4)C2)[n+]([O-])c2ccccc2[n+]1[O-] (stereo not given) | 90.5% (inactive)
8 | COc1ccc(COC=O)cc1 | 103% (inactive)
9 | COc1cccc2cc(-c3cc4ccccc4[nH]3)c(=NC(=O)c3ccc(Cl)cc3)oc12 | 72.1% (inactive)
10 | Cc1ccc(S(=O)(=O)Nc2ccc(Cl)cc2)cc1 | 119% (inactive)
11 | COc1cc2c(cc1OC)C1(C)N(CC2)C(=O)OC1(C)C (stereo not given) | -79.2% (active)
12 | CCC(=O)Oc1ccc(OCc2ccccc2)cc1 | 35.9% (inactive) and 84.2% (inactive)
13 | CCCCN(CCCC)CC(O)CN(CC)CC (stereo not given) | 108% (inactive)
14 | Nc1ncnc2c1ncn2C1CC(O)C(CO)O1 (stereo not given) | 79.7% (inactive) and 95.3% (inactive)
15 | CCNC1(NC#N)CCCCC1 | 96.8% (inactive)
16 | O=C(Nc1cccc(-n2cc(-c3ccncc3)c(-c3ccc(Cl)c(O)c3)n2)c1)Nc1cccc(C(F)(F)F)c1 | 12.5% (inactive)
17 | CC(=O)c1cc(C)c(OC(=O)c2ccccc2)c(C)c1 | 97.9% (inactive)
18 | COc1cc(-c2nn(-c3cccc(NC(=O)CN4CCOCC4)c3)cc2-c2cccnc2)ccc1Cl | 84% (inactive)
19 | Nc1c(Br)cc(Br)c2c1[nH]c(=O)c1ccccc12 | 89.8% (inactive)
20 | COc1ccc(-c2nc(N/N=C/c3c[nH]c4ccccc34)nc(N3CCOCC3)c2C#N)cc1 | 47.9% (inactive)

Row | Structure (SMILES) | growth
21 | c1ccc(C(Nc2ccccn2)(c2ccccc2)c2ccccc2)cc1 | 90.4% (inactive)
22 | O=C1C(Cl)=C(Nc2ccc3cn[nH]c3c2)C(=O)c2ccccc21 | -69.2% (active)
23 | O=C(/C=C/c1c(Cl)nc2sccn12)c1nccs1 | 81.5% (inactive)
24 | COC(=O)C1(O)NC(=C(C#N)C#N)C(C#N)=C1C(=O)c1ccc(OC)c(OC)c1 (stereo not given) | 79% (inactive)
25 | CN1C(=O)NC(c2ccc(Cl)cc2)(c2ccc(Cl)cc2)C1=O | 78.2% (inactive)
26 | COc1ccc2c(c1)C(=O)c1c-2c(OCCN(C)C)nc2cc(OC)c(OC)cc12 | 89.9% (inactive)
27 | COC(=O)CC[C@@H]1O[C@@H](c2cccc(C(F)(F)F)c2)[C@@H](O)[C@H]1O | 105% (inactive)
28 | COc1ccccc1C1OC2=Nc3cc(C)c(C)cc3NC2C1=O (stereo not given) | 102% (inactive)
29 | CC(C)(C)n1cc(-c2ccnc(NCCNS(=O)(=O)c3ccc(C(F)(F)F)cc3)c2)c(-c2cccc(O)c2)n1 | 29.3% (inactive)
30 | Cc1nssc1=S | 106% (inactive)
31 | Fc1ccc(CNc2cccc3[nH]c(C(F)(F)F)nc23)cc1 | 55% (inactive)
32 | CC(=O)Oc1cc(C(C)C)c(OCCN(C)C)cc1C | 131% (inactive)
33 | COc1cccc(-c2nn(-c3ccccc3)cc2-c2ccnc(NCCNC(=O)Nc3ccc(Cl)c(Cl)c3)c2)c1 | 0.89% (active)
34 | CCN(CC)CCCNc1ccnc2cc3ccccc3cc12 | 83.7% (inactive)
35 | O=C(N/N=C/c1ccccc1)C(Oc1ccccc1)c1ccccc1 (stereo not given) | 109% (inactive)
36 | COc1ccc(/C=C/c2nc(Nc3ccc(Cl)cc3)c3ccccc3n2)cc1 | -11.3% (active)
37 | Cc1nc(Nc2ccccn2)sc1C(=O)/C=C/c1ccc(Cl)cc1 | -38.8% (active)
38 | OB(O)c1cccc(-c2nc3ccc4[nH]ncc4c3c3c2CCCC3)c1 | 32.6% (inactive)
39 | COc1ccc(C2C3=C(COC3=O)N(CCO)c3cc(OC)c(OC)cc32)cc1 (stereo not given) | 89% (inactive)
40 | CC(=O)Nc1ccc(OC(C)=O)cc1 | -9.02% (active) and 104% (inactive)
